Measurements taken from article PMC7862700, “An all-to-all approach to the identification of sequence-specific readers for epigenetic DNA modifications on cytosine”.

What was measured:
Assay in all cases: DAPPL (digital affinity profiling via proximity ligation, sequencing); 10 mM Tris-HCl pH 7.5, 50 mM NaCl, 1 mM DTT, 4% glycerol, room temperature, 30 min; GST-TFs on glutathione beads, 16-mer random dsDNA library, 0.1% formaldehyde crosslink after washing; high values mean tight binding
Conditions in all cases: protein: recombinant; tags: N-terminal GST; dsDNA, one strand shown
FLI1 = molecular target: T1, FLI1 (Homo sapiens, UniProt Q01543 1-452)
T1 sequence: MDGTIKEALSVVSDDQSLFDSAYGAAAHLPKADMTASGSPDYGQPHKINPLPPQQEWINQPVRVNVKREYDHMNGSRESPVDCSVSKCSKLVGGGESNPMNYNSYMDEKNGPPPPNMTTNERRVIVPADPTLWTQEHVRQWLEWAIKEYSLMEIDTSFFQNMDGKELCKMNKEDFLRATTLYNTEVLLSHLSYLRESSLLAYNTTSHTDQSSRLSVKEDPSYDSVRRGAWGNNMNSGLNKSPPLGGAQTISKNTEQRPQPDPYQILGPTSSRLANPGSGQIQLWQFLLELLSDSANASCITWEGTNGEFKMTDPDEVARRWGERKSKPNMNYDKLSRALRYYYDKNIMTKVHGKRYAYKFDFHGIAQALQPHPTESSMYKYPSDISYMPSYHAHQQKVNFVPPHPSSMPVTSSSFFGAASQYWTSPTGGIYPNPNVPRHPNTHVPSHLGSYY
Procedure, shortened: (§1)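 After expression in yeast as GST fusions, human transcription factors were bound to glutathione beads, DNA-barcoded and mixed with a tag-only sample. The pools were incubated with 200 nmole of a 16-mer random double-stranded DNA library in Tris/NaCl/DTT/glycerol buffer (30 min, room temperature), washed and crosslinked with 0.1% formaldehyde. Proximity ligation with BsaI/T4 ligase ran for 1 h at 37 °C, before PCR amplification and sequencing on an Illumina NextSeq500. Binding signal is a hexamer's read frequency for a factor divided by its frequency for the tag-only sample.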

ELK1 = molecular target: T2, ELK1 (Homo sapiens, UniProt P19419 1-428)
T2 sequence: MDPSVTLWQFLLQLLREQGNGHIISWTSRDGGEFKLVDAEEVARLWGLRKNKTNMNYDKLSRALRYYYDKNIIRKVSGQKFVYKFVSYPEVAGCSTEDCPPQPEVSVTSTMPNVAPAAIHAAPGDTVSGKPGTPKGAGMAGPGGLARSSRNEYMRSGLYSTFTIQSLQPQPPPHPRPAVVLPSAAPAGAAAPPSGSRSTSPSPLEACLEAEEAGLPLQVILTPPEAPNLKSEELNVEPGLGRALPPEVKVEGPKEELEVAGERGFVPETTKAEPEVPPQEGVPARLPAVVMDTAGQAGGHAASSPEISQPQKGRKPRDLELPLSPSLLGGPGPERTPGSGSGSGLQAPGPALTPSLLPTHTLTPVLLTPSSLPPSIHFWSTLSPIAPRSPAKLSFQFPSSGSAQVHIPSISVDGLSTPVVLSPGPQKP
Procedure, shortened: as §1

GABPA = molecular target: T3, GABPA (Homo sapiens, UniProt Q06546 1-454)
T3 sequence: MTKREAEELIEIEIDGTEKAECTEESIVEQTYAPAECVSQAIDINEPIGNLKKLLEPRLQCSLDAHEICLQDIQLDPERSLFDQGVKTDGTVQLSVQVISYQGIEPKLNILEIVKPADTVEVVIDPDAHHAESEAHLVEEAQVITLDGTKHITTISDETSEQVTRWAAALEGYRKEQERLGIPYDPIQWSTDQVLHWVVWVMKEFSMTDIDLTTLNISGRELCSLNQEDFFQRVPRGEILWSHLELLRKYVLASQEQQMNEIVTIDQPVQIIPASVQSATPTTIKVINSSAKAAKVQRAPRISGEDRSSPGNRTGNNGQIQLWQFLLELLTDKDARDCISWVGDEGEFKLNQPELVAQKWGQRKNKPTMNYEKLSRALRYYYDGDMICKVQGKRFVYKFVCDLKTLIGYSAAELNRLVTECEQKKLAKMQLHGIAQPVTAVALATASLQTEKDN
Procedure, shortened: as §1

ERG = molecular target: T4, ERG (Homo sapiens, UniProt P11308 1-479)
T4 sequence: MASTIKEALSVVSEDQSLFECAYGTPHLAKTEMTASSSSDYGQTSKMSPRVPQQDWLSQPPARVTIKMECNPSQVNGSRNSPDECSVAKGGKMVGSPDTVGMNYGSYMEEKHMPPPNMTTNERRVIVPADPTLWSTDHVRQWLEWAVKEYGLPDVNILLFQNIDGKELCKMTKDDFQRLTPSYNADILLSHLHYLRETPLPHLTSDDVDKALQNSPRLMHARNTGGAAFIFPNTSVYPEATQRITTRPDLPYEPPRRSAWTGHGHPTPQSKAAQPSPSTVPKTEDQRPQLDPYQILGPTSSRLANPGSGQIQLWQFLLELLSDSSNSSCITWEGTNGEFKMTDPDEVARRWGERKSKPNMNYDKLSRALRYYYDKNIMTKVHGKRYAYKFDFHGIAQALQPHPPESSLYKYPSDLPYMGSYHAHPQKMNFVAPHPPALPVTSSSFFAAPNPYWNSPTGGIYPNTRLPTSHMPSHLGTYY
Procedure, shortened: as §1

ELF1 = ELF1 (Homo sapiens, UniProt P32519 1-619)
Procedure, shortened: as §1

EHF = molecular target: T5, EHF (Homo sapiens, UniProt Q9NZC4 1-300)
T5 sequence: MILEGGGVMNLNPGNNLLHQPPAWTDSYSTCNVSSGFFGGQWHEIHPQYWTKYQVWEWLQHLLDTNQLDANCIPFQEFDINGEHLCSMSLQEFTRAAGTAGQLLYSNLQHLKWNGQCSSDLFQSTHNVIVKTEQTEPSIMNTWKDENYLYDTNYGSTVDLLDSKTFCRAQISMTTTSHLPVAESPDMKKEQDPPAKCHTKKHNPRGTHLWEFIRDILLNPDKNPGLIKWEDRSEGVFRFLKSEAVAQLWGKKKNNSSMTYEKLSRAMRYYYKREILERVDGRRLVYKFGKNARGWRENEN
Procedure, shortened: as §1

SPI1 = SPI1 (Homo sapiens, UniProt P17947 1-270)
Procedure, shortened: as §1

SPIB = SPIB (Homo sapiens, UniProt Q01892 1-262)
Procedure, shortened: as §1

ELK3 = molecular target: T6, ELK3 (Homo sapiens, UniProt P41970 1-407)
T6 sequence: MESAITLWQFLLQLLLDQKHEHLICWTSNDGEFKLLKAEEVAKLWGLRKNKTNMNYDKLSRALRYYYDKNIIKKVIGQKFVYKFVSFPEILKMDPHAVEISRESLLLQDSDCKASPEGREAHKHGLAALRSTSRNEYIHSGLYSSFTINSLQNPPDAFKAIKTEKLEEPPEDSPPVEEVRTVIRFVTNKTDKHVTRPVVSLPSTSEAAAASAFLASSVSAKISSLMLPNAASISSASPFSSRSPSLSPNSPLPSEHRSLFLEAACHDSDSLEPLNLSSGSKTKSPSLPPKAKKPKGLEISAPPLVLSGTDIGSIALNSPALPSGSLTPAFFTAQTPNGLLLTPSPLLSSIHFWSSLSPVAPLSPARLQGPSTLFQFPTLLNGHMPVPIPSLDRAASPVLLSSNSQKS
Procedure, shortened: as §1

FEV = molecular target: T7, FEV (Homo sapiens, UniProt Q99581 1-238)
T7 sequence: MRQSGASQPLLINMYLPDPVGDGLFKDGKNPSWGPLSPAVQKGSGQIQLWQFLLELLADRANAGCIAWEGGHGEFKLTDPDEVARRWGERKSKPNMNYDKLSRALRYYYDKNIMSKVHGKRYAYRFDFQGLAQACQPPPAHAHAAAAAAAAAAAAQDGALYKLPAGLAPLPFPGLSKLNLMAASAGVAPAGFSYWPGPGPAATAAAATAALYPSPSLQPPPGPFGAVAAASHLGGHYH
Procedure, shortened: as §1

ETV5 = ETV5 (Homo sapiens, UniProt P41161 1-510)
Procedure, shortened: as §1

SPIC = molecular target: T8, SPIC (Homo sapiens, UniProt Q8N5J4 1-248)
T8 sequence: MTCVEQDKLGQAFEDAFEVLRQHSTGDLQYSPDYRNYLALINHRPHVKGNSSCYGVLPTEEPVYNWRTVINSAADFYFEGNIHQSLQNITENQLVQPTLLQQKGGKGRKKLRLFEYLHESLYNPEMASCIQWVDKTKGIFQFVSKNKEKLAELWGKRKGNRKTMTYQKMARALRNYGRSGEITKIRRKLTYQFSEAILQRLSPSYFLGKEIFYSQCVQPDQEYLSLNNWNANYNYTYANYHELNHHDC
Procedure, shortened: as §1

ELF4 = ELF4 (Homo sapiens, UniProt Q99607 1-663)
Procedure, shortened: as §1

ELK4 = molecular target: T9, ELK4 (Homo sapiens, UniProt P28324-2 1-405)
T9 sequence: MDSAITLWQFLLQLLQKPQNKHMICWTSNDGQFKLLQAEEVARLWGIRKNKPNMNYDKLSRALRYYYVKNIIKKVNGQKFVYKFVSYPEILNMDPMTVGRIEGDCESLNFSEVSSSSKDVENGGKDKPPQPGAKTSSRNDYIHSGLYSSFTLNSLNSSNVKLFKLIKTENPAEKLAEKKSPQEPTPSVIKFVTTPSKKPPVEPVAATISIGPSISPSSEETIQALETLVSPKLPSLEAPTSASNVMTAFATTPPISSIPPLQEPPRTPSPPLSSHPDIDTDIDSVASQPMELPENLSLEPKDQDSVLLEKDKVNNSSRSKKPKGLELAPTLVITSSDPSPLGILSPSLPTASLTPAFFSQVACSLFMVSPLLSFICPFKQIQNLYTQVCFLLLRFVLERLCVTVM
Procedure, shortened: as §1

ETV2 = molecular target: T10, ETV2 (Homo sapiens, UniProt O00321 1-342)
T10 sequence: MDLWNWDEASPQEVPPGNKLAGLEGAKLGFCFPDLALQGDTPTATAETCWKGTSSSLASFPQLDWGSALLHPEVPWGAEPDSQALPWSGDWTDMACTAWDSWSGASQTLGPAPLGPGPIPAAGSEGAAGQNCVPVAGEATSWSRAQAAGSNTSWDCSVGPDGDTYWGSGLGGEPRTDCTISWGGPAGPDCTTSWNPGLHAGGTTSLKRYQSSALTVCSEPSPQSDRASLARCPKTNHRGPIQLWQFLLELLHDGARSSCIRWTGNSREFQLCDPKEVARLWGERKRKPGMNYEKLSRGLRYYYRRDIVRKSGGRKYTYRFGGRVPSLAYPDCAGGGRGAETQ
Procedure, shortened: as §1

ELF3 = molecular target: T11, ELF3 (Homo sapiens, UniProt P78545 1-371)
T11 sequence: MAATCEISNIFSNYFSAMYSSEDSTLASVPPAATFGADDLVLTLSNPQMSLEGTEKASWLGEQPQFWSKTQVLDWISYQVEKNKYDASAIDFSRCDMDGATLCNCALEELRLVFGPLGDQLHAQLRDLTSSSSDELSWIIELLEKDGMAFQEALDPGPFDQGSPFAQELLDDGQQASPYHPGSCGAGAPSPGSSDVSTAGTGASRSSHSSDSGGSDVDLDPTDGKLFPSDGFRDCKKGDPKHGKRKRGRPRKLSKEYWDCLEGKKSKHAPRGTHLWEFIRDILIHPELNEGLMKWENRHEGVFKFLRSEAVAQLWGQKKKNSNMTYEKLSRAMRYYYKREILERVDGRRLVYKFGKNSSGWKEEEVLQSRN
Procedure, shortened: as §1

ETV1 = ETV1 (Homo sapiens, UniProt P50549 1-477)
Procedure, shortened: as §1

Sequence of ETV1 (P50549 whole entry): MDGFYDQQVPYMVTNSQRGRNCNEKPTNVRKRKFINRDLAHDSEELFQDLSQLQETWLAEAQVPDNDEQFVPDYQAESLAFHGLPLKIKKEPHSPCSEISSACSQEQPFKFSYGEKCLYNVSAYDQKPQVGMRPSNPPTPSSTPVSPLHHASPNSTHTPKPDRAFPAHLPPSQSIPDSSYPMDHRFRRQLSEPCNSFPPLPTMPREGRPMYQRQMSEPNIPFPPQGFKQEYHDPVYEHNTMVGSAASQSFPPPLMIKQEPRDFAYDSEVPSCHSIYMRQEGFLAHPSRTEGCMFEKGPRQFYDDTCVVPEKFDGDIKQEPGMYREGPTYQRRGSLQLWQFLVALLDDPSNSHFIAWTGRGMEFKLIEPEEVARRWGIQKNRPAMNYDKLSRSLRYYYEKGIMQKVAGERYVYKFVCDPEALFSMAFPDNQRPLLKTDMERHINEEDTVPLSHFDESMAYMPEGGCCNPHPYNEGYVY
Sequence of ELF1 (P32519 whole entry): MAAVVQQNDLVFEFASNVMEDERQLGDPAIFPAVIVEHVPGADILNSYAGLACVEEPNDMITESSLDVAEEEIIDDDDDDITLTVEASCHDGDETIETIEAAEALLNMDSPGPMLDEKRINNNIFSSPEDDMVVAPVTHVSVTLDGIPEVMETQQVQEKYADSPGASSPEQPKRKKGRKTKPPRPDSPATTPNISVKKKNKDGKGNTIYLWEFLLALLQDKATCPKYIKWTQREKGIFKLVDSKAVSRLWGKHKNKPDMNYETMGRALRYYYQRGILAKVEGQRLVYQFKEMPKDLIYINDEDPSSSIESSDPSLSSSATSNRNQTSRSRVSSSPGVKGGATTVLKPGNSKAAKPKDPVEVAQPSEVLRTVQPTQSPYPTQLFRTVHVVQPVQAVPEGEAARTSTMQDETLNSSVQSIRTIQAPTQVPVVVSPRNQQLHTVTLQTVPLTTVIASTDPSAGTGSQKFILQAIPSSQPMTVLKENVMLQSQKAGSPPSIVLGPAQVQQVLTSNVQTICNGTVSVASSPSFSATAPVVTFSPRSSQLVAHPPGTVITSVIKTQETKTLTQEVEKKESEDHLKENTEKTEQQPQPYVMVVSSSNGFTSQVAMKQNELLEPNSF
Sequence of ELF4 (Q99607 whole entry): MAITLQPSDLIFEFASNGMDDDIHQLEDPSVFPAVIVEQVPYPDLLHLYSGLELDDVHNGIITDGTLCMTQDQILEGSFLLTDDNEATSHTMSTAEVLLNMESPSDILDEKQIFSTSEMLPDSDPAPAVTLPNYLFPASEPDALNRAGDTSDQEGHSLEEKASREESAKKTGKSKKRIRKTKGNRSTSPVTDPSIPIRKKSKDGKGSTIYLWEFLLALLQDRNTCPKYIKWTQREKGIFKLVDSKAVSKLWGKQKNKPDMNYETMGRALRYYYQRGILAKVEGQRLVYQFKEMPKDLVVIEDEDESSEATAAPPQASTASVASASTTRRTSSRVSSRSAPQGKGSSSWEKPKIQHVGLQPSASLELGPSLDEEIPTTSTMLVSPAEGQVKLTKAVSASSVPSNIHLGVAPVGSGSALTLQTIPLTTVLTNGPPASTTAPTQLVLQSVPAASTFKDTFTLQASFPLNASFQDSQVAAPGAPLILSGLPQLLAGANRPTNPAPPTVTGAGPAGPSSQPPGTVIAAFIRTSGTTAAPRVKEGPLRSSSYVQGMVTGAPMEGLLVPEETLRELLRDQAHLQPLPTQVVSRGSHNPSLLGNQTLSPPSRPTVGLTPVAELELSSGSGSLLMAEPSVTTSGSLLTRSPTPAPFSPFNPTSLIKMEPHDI
Sequence of ETV5 (P41161 whole entry): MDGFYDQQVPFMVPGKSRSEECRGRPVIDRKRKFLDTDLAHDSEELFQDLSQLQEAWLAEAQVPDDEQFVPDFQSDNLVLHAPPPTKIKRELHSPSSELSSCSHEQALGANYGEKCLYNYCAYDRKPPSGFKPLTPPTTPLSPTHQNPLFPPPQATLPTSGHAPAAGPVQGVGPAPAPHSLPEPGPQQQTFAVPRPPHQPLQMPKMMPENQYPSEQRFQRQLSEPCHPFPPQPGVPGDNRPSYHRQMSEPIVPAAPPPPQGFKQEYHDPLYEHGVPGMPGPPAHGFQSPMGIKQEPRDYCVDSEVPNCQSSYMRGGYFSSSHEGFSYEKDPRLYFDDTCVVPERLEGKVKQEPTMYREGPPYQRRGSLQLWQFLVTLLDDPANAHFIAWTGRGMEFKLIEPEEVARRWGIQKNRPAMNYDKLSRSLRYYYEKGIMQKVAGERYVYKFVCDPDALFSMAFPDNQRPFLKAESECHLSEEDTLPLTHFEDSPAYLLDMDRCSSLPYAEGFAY
Sequence of SPIB (Q01892 whole entry): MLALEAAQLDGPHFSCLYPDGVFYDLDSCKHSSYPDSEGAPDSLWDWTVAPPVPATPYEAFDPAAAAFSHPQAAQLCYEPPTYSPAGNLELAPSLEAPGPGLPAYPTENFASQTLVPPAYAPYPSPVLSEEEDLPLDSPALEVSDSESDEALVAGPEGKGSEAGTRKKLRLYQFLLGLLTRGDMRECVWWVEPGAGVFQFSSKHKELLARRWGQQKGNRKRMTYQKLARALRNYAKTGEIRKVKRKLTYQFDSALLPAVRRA

Sequence: CACAAC
- binding signal (FLI1): 1.24 fold enrichment (6-mer frequency, TF over GST control)
- binding signal (ELK1): 1.24 fold enrichment (6-mer frequency, TF over GST control)
- binding signal (GABPA): 1.3 fold enrichment (6-mer frequency, TF over GST control)
- binding signal (ERG): 1.25 fold enrichment (6-mer frequency, TF over GST control)
- binding signal (ELF1): 1.28 fold enrichment (6-mer frequency, TF over GST control)
- binding signal (EHF): 1.21 fold enrichment (6-mer frequency, TF over GST control)
- binding signal (SPI1): 1.21 fold enrichment (6-mer frequency, TF over GST control)
- binding signal (SPIB): 1.23 fold enrichment (6-mer frequency, TF over GST control)
- binding signal (ELK3): 1.22 fold enrichment (6-mer frequency, TF over GST control)
- binding signal (FEV): 1.31 fold enrichment (6-mer frequency, TF over GST control)
- binding signal (ETV5): 1.24 fold enrichment (6-mer frequency, TF over GST control)
- binding signal (SPIC): 1.25 fold enrichment (6-mer frequency, TF over GST control)
- binding signal (ELF4): 1.23 fold enrichment (6-mer frequency, TF over GST control)
- binding signal (ELK4): 1.25 fold enrichment (6-mer frequency, TF over GST control)
- binding signal (ETV2): 1.19 fold enrichment (6-mer frequency, TF over GST control)
- binding signal (ELF3): 1.3 fold enrichment (6-mer frequency, TF over GST control)
- binding signal (ETV1): 1.2 fold enrichment (6-mer frequency, TF over GST control)

Sequence: GCACCC
- binding signal (FLI1): 1.21 fold enrichment (6-mer frequency, TF over GST control)
- binding signal (ELK1): 1.25 fold enrichment (6-mer frequency, TF over GST control)
- binding signal (GABPA): 1.25 fold enrichment (6-mer frequency, TF over GST control)
- binding signal (ERG): 1.17 fold enrichment (6-mer frequency, TF over GST control)
- binding signal (ELF1): 1.16 fold enrichment (6-mer frequency, TF over GST control)
- binding signal (EHF): 1.01 fold enrichment (6-mer frequency, TF over GST control)
- binding signal (SPI1): 1.18 fold enrichment (6-mer frequency, TF over GST control)
- binding signal (SPIB): 1.2 fold enrichment (6-mer frequency, TF over GST control)
- binding signal (ELK3): 1.14 fold enrichment (6-mer frequency, TF over GST control)
- binding signal (FEV): 1.12 fold enrichment (6-mer frequency, TF over GST control)
- binding signal (ETV5): 1.11 fold enrichment (6-mer frequency, TF over GST control)
- binding signal (SPIC): 1.3 fold enrichment (6-mer frequency, TF over GST control)
- binding signal (ELF4): 1.22 fold enrichment (6-mer frequency, TF over GST control)
- binding signal (ELK4): 1.33 fold enrichment (6-mer frequency, TF over GST control)
- binding signal (ETV2): 1.28 fold enrichment (6-mer frequency, TF over GST control)
- binding signal (ELF3): 1.25 fold enrichment (6-mer frequency, TF over GST control)
- binding signal (ETV1): 1.15 fold enrichment (6-mer frequency, TF over GST control)
